# Bioassay records deposited in PubChem by several laboratories.
# An excerpt weighted towards active compounds, which were near 3.5% of everything screened.
# M1 ag: agonists of human M1 muscarinic receptor | CHO-K1 hM1, Fluo-8 calcium fluorescence, agonist mode; 0% DMSO, 100% acetylcholine EC100 | activation, % at 3 µM | actives 0.33% (n = 360,000);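 active = activation above the run's mean compound activation plus 3 SD, cut at about 16% in these data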;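 also: peak over basal fluorescence ratio within a 140 s kinetic read after compound addition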
# SKN-1 block: inhibitors of C. elegans SKN-1. actives 0.49% (n = 360,000). AID 624304. inhibition, % at 21.8 µM. C. elegans VP596 Pgst-4::GFP/RFP ratio, acrylamide-induced, 24 h;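 active = interference check ratio from 0.5 to 1.5 plus GFP to RFP signal ratio inhibition reaching or exceeding a fixed threshold, cut at about 30% in these data, passing the limit was not always enough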
# ATG4B inhibitor: blocks human ATG4B protease cleavage of LC3 substrate | ATG4B cleavage of LC3-PLA2, NBD-HPC fluorescence, 1 h | inhibition, % at 8.33 µM | actives 0.51% (n = 340,000); in the data active = inhibition above about 40%
# Target sequence (Q9Y4P1 whole entry, looked up): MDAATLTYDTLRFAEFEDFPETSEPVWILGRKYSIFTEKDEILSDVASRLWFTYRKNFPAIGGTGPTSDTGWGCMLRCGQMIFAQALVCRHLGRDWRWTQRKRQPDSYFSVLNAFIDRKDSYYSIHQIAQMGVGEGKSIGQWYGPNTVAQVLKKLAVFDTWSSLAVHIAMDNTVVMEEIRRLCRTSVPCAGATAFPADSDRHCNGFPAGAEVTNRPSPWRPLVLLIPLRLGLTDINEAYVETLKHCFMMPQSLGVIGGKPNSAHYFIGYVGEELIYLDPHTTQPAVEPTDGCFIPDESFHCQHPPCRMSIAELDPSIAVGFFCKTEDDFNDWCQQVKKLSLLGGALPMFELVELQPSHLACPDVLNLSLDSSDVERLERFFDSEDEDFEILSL
# M1 PAM: potentiates human M1 receptor response to acetylcholine; activation, % at 3 µM; AID 588819; CHO-K1 hM1, Fluo-8 calcium fluorescence, ACh EC20; 0% = ACh EC20, 100% = maximal ACh; P11229; actives 0.088% (n = 360,000); in the data active = activation above about 19%, passing the limit was not always enough
# M1 antag: human CHRM1 antagonism; P11229; actives 1.3% (n = 360,000); inhibition, % at 3 µM; AID 588852; CHO-K1 hM1, Fluo-8 calcium fluorescence, ACh EC80 antagonist;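 active = percent inhibition above its own plate's cutoff, namely the mean of that plate's compound wells plus 3 SD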;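 also: peak over basal fluorescence ratio during 140 s after agonist addition; 0% = ACh EC80 plus DMSO and 100% = DMSO alone without agonist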
# Myeloid diff 2: compounds promoting myeloid differentiation; ER-HoxA9 myeloid progenitors, lysozyme-GFP differentiation, flow cytometry; calls only at 10 µM; actives 1% (n = 360,000);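 active = normalized GFP-positive differentiation at or above the plate's own cutoff, the solvent-only control mean plus 3 SD; inconclusive = no clear call, values can overlap the other calls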;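 also: cells exposed to compound for four days before flow analysis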
# * marks the source's active call; other numbers are inactive results; i = inactive; u = inconclusive; x = not tested or not shown; + = active, no number.
SMILES,M1 ag,SKN-1 block,ATG4B inhibitor,M1 PAM,M1 antag,Myeloid diff 2
COc1nnc(-c2ccc(N3CCCCC3)c(NC(=O)COc3ccccc3)c2)c2ccccc12,-4,1,2,1,-3,i
COc1ccc(-c2c(=O)n(OCc3ccccc3[N+](=O)[O-])c3ccccc3[n+]2[O-])c(OC)c1,-6,6,-5,15,-6,i
COc1ccc(/C=C2\CN(Cc3ccccc3)C/C(=C\c3ccc(OC)cc3OC)C2=O)c(OC)c1,0,9,-15,-7,29*,i
CC(=NNC(=O)c1ccncc1)c1ccc2ccccc2c1O,70*,-8,-7,-27,29,x
CCOC(=O)c1ccc2c(c1)nc(SCc1cn3ccsc3n1)n2CC,-3,-3,1,1,6,x
CCCN(CC#CC(O)(c1ccccc1)c1cccnc1)CCC (stereo not given),-6,-10,-5,-10,14,i
CC(C)Cc1csc(=S)[nH]1,0,1,-2,-6,9,i
O=C1/C(=C\c2cccnc2)Sc2ccccc21,19*,10,3,16,3,i
OC(CCN1CCCCC1)(c1ccccc1)C1CCCCC1 (stereo not given),x,-15,1,x,x,i
COC(=O)[C@]12CCCCC=C1N(CCc1ccc(OC)c(OC)c1)C(=O)[C@H](CC(=O)NCC13CC4CC(CC(C4)C1)C3)C2,x,-13,x,x,x,i
O=C(Nc1ccc(S(=O)(=O)N2CCCCC2)cc1)C1CCN(C(=O)c2ccco2)CC1,-4,20,-4,5,-2,+
Cc1ccc(-n2c(-c3ccc(Cl)cc3)n[nH]c2=S)c(C)c1,-5,12,1,8,-13,+
CSc1nsc(/C=C/Nc2ccc(F)cc2)c1C#N,-3,8,-1,1,-8,+
CCCCc1cc(O)c(CCCC)c(O)c1,55*,2,30,-16,51*,i
CC(C)C(C(=O)O)N1C(=O)/C(=C/C=C/c2ccco2)SC1=S (stereo not given),-3,24,65*,2,-5,i
O=C1OCCN1C(=O)[C@H]1[C@H](c2ccc(Cl)cc2)C(c2ccc(F)cc2)=NN1c1ccccc1,-3,10,3,-10,15,i
CCN1CCN(c2ncc(C(=O)Nc3c(F)cc(F)cc3Br)c3ccccc23)CC1,-4,5,0,-18,28,i
CCCCOc1ccc(C(=O)NCC(=O)N2CCN(Cc3ccc4c(c3)OCO4)CC2)cc1,-6,11,-4,-16,30*,i
Cc1cc([N+](=O)[O-])ccc1NC(=O)CSc1nncn1-c1cccnc1,-4,12,0,10,-14,i
CN1CCN(C=Nc2nc3ccccc3nc2N2CCCC2)CC1,-5,10,5,-18,34*,i
Cc1ccc(Cn2c(NCCc3ccccc3)nc3c2c(=O)n(C)c(=O)n3C)cc1,-5,8,3,11,-18,+
O=c1[nH]c2ccccc2nc1/C=C(\O)c1cccs1,18*,1,1,-7,4,i
Cc1ccc(-c2cccc(CN3CCN(C4CCN(C(C)C)CC4)C(CCO)C3)c2)o1 (stereo not given),-4,7,13,-11,31*,i
COc1ccccc1N=Nc1c(O)[nH]c2ccc(Br)cc12,-2,50*,1,6,-3,+
CC(C)c1ccc(C2c3[nH]c4ccccc4c3C[C@H]3C(=O)N(c4ccccc4C(=O)N4CCC[C@H]4C(=O)O)C(=O)N23)cc1 (stereo not given in full),-4,0,-2,1,-6,i
SMILES,M1 ag,SKN-1 block,ATG4B inhibitor,M1 PAM,M1 antag,Myeloid diff 2
COc1ccc(N(C)S(=O)(=O)c2cccc(C(=O)OCC(=O)NCc3ccccc3OC)c2)cc1,1,-1,6,-13,25*,i
N#Cc1ccc(CC(=O)c2ccccc2)[nH]c1=O,0,44*,-8,6,-15,i
COc1ccc(OC)c(Nc2cc3ccccc3c(=O)[nH]2)c1,1,5,8,13,4,i
Cc1ccc(NS(=O)(=O)c2cc([N+](=O)[O-])ccc2N/N=C/c2sc(N3CCOCC3)nc2-c2ccccc2)c(C)c1,-1,0,-2,9,-14,+
CN(CC(=O)Nc1cccc(F)c1)CC(=O)Nc1cccc(S(=O)(=O)N(C)c2ccccc2)c1,-3,-1,-8,-8,17,i
CN(C)S(=O)(=O)c1ccc2c(c1)C(=O)c1cc(S(=O)(=O)N(C)C)ccc1CC2,-5,12,-7,3,6,i
Cc1cccc(C)c1OCC(O)CN1CCN(c2ccccc2)CC1 (stereo not given),-5,9,-17,9,-13,i
C[C@H](CO)N1C[C@H](C)[C@@H](CN(C)S(=O)(=O)c2ccc3ccccc3c2)OCc2cnnn2CCCC1=O,0,-8,x,18,-22,+
Cc1ccc(-c2cc(C(=O)Nc3ccncc3)c3ccccc3n2)cc1,-2,-7,0,8,-11,i
Cc1cc(/C=N/n2cnnc2)c(C)n1-c1ccc2c(c1)OCO2,-6,10,-3,9,-7,i
Cc1ccc(N2CCN(S(=O)(=O)c3ccc4oc(=O)ccc4c3)CC2)c(C)c1,1,43*,2,12,-23,u
CC(=O)c1ccc(N2CCN(S(=O)(=O)c3ccc4c(c3)NC(=O)CC(=O)N4)CC2)cc1,-5,9,-9,-6,10,+
NC(=O)COc1c(-c2ccc(Br)o2)oc2ccccc2c1=O,3,-7,-4,10,-16,i
CN(C)S(=O)(=O)N1CCC(Oc2ccc(C(=O)N3CCCCCC3)cc2)CC1,5,10,x,-3,-5,+
COc1ccc(C(=O)Nc2ccccc2N2CCN(C(=O)c3ccccc3)CC2)cc1Br,-5,11,-7,-14,35*,i
COCOCCn1cc(CN2CCS(=O)(=O)N(Cc3ccc(-c4ccc(F)cc4)cc3)C(C(C)C)C2=O)nn1 (stereo not given),-7,-17,x,3,-16,i
O=C(CSCc1ccco1)N1CCc2ccccc21,-5,22,-10,6,-8,i
COc1ccccc1C(=O)C1CCCN(C(=O)c2ccc(Cl)cc2)C1 (stereo not given),-4,1,x,-16,-3,i
Cc1cccc(C(=O)O/N=C(\N)c2ccc(Cl)cc2)c1,-4,-10,-1,9,-10,i
COc1ccc(/C(C)=N/NC(=O)CNC(=O)c2ccncc2)c(OC)c1,-1,-6,-10,9,-9,i
CC(C)c1ccc(NC(=O)C2(C)Cc3c(-c4ccc(C(N)=O)cc4)ccnc3O2)cc1 (stereo not given),-2,3,x,9,-14,i
